Data taken from PubChem BioAssay (NCATS).
Records with an inconclusive call do not appear. Calls of active or inactive are those of the source. The call rests on the fitted dose curve; in most records, active means well fitted curve in the direction sought with a large enough effect; inconclusive means small, poorly fitted or top-dose-only effect, or another doubt; inactive means no such curve, though single readings can be large; an effect the other way counts as inactive or inconclusive. Where a SMILES comes first, the peptide text is derived from it. [ ]: non-standard residue; d: D form. ξ: configuration not given here. ξTyr(βOH) = NC(C(=O)O)C(O)c1ccc(O)cc1

What was measured:
[1] = target: Glutathione peroxidase 1 (Homo sapiens) (UniProt P07203); assay: Primary qHTS Assay for Inhibitors of Recombinant Selenoprotein Glutathione Peroxidase 1 (GPX1) (AID 1845191); conditions: recombinant GPX1, GR-coupled NADPH fluorescence, 15 min; series mostly up to 27.7 µM; further: nearly all actives have a fitted effect of over 65% in size; on activity, negative = inhibition: on the % scale 0 is the no-effect control and ±100 the full control effect
Sequence of Glutathione peroxidase 1 (Homo sapiens) (P07203 whole entry, looked up): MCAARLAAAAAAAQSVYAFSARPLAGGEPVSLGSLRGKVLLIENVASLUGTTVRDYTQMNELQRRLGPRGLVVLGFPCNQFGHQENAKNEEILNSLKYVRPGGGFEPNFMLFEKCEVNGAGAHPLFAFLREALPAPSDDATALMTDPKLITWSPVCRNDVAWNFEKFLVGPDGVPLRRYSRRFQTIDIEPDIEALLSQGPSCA
How it was run: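 GPX1 10 nM, GR 100 nM, GSH 1 mM, NADPH 0.5 mM, CHP 0.5 mM (final). 30-min cpd preincubation, RT. Ex340/Em450 read t=0, t=15 min.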

[2] = target: Luciferin 4-monooxygenase (Photinus pyralis) (UniProt P08659); assay: Primary firefly luciferase (FLuc) qHTS assay for identification of artifact compounds. (AID 1845220); conditions: purified firefly luciferase, luminescence, 5 min; series mostly up to 54.1 µM; further: nearly all actives have a fitted effect of over 60% in size; further: potency means the concentration at half of the fitted maximal effect;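 on activity change, negative = inhibition: plate controls were DMSO vehicle for no effect and no enzyme for full effect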
How it was run: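 qHTS, 15 min compound preincubation with substrate (10 uM luciferin, 10 uM ATP) at RT, then 10 nM FLuc; 5 min; luminescence; % inhibition vs no-enzyme/DMSO controls, 4-parameter Hill fit.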

[3] = tested on: Nanoluciferase (engineered Oplophorus gracilirostris luciferase); assay: Primary Nanoluciferase (NLuc) qHTS assay for identification of artifact compounds. (AID 1845222); conditions: NLuc-conditioned medium, Nano-Glo luminescence, 5 min; series mostly up to 54.1 µM; further: potency means the concentration at half of the fitted maximal effect
How it was run: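 Luminescence read-out of secreted NLuc in S16 cell conditioned medium (1:55); compounds tested with 15 min RT preincubation, then Nano-Glo substrate 1:100, 5 min. % inhibition vs no-enzyme and DMSO controls, 4-parameter Hill fit.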

[4] = Primary fluorescence-based thiol-reactive (MSTI) qHTS assay for identification of artifact compounds. (AID 1845221); conditions: MSTI thiol-reactivity probe, 1 h; series mostly up to 53.8 µM; further: nearly all actives have a fitted effect of over 65% in size; further: potency means the concentration at half of the fitted maximal effect;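 on activity change, negative = thiol reactive: thiol-reactive compounds lower the probe fluorescence signal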
How it was run: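 In PBS pH 7.4 with 2% DMSO, each compound met 4 uM MSTI for one hour at ambient temperature, shielded from light, before fluorescence detection.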

[5] = Primary redox qHTS assay for identification of artifact compounds. (AID 1845223); conditions: Amplex Red/HRP redox cycling with DTT, fluorescence; series mostly up to 53.8 µM;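 further: 0% = DMSO and 100% = reference compound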
How it was run: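 Redox-cycling detection via DTT (250 uM final) oxidation coupled to Amplex Red (25 uM)/HRP (250 mU/mL) in HBSS. 15 min preincubation plus 30 min after DTT, room temperature. Ex/Em 525/598 nm; 4-parameter Hill fit against DMSO and 10 uM DA3003.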

[6] = target: Phospholipid hydroperoxide glutathione peroxidase GPX4 (Homo sapiens) (UniProt P36969); assay: Primary qHTS Assay for Inhibitors of Recombinant Selenoprotein Glutathione Peroxidase 4 (GPX4) (AID 1845192); conditions: recombinant GPX4, GR-coupled NADPH fluorescence, 15 min; series mostly up to 27.8 µM; further: nearly all actives have a fitted effect of over 65% in size; on activity change, negative = inhibition: on the % scale 0 is the no-effect control and ±100 the full control effect
Sequence of Phospholipid hydroperoxide glutathione peroxidase GPX4 (Homo sapiens) (P36969 whole entry, looked up): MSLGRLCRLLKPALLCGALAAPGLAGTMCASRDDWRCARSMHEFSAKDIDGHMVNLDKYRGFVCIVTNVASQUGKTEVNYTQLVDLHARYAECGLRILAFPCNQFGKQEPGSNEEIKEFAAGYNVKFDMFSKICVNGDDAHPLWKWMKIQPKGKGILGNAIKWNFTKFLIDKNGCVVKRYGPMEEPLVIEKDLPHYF
How it was run: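 qHTS, GR-coupled: GPX4 200 nM + cpd 30 min RT → GSH 1 mM, NADPH 0.5 mM, GR 100 nM → CHP 0.5 mM start; fluor 340/450 at t0 and t15 min; no-enzyme wells as control.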

CCC(C)/C=C(C)/C=C/C1=CC2=CC(=O)C(C)(O)C(OC(C)=O)C2CO1 (stereo not drawn)
inactive: Potency [1] | Potency [2] | Potency [3]

Cc1ccc([C@@H]2CC=C(C(=O)O)[C@H](c3ccc(C(C)(C)C)cc3)N2S(=O)(=O)c2ccc(C)cc2)cc1
inactive: Potency [1] | Potency [2] | Potency [4] | Potency [3] | Potency [5]

O=C(O)CC1(O)C(=O)Nc2ccccc21 (stereo not drawn)
active: Potency [4] 25.1 µM
inactive: Potency [1] | Potency [2] | Potency [3]

O=C(NCCN1CCCC1)c1cc(-c2ccc(CN3CCOCC3)cc2)nc2ccc(F)cc12
inactive: Potency [1] | Potency [2] | Potency [4] | Potency [3] | Potency [5]

O=C(O)Cn1nnc(-c2ccc(CN(CCCCOc3ccc(CN4CCCC4)cc3)CCc3ccccc3)cc2)n1
inactive: Potency [1] | Potency [2] | Potency [4] | Potency [3] | Potency [5]

COC(=O)C1=CO[C@@H](O[C@@H]2O[C@H](CO)[C@@H](O)[C@H](O)[C@H]2O)C2C1CC(O)C2C (stereo partly drawn)
inactive: Potency [6] | Potency [2] | Potency [4] | Potency [3] | Potency [5]

CCC(C)C1NC(=O)C2C(C)CCN2C(=O)C(CC(O)CO)OC(=O)CCNC(=O)C(C)N(C)C(=O)C(C(C)C)N(C)C1=O (stereo not drawn)
inactive: Potency [6] | Potency [2] | Potency [4] | Potency [3] | Potency [5]

COc1cc(C)c(C(=O)OC2C(C)OC(OC3CCC(C)C4C3C=C(C)C3/C(C)=C\CC/C(C)=C/C5(C)C=C(C(=O)O)C(C)CC56OC(=O)/C(=C(\O)C34C)C6=O)C(O)C2O)c(OC)c1 (stereo not drawn)
inactive: Potency [6] | activity change, negative = inhibition [2] 1.3% [at 11.6 µM] | activity change, negative = thiol reactive [4] 142% [at 11.5 µM] | activity, negative = inhibition [3] 4.78% [at 11.6 µM]

Nc1ncnc2c1ncn2[C@H]1O[C@@H](C(=O)N2CCN(CC(=O)Nc3cccc4c3CNC4=O)CC2)[C@H](O)[C@@H]1O
inactive: Potency [6] | Potency [2] | Potency [4] | Potency [3] | Potency [5]

CC1(C)CC=C(C#Cc2ccccc2)c2cc(/C=C/c3ccc(C(=O)O)cc3)ccc21
inactive: Potency [6] | Potency [4] | Potency [3] | Potency [5]
active: Potency [2] 10.7 µM

NC1=NC2(c3cc(NC(=O)c4ccc(F)cn4)ccc3F)COCC2CS1 (stereo not drawn)
inactive: Potency [6] | Potency [2] | Potency [4] | Potency [3] | Potency [5]

CC[C@@H](C)[C@H](N)C(=O)N1Cc2ccccc2C1
inactive: Potency [6] | Potency [2] | Potency [4] | Potency [3] | Potency [5]

CC1(C)C2CC[C@]3(C)C(C(=O)C=C4[C@H]5C[C@@](C)(C(=O)O)CC[C@]5(C)CC[C@]43C)[C@@]2(C)CC[C@@H]1O (stereo partly drawn)
inactive: Potency [6] | Potency [2] | Potency [4] | Potency [3] | Potency [5]

Cc1c(Cc2ccc3ccccc3n2)c2cc(F)ccc2n1CC(=O)O
inactive: Potency [1] | Potency [2] | Potency [3] | Potency [5]

CCCCCOC(=O)Nc1nc(=O)n(C2O[C@H](C)[C@@H](O)[C@H]2O)cc1F (stereo partly drawn)
inactive: Potency [6] | Potency [2] | Potency [4] | Potency [3]

C=C1CC[C@@]2(OC1)O[C@H]1CC3[C@@H]4CC=C5C[C@H](O[C@H]6OC[C@@H](O)C(O)[C@@H]6O[C@@H]6O[C@@H](C)[C@H](O)[C@@H](O[C@@H]7O[C@H](CO)[C@@H](O)[C@H](O)[C@H]7O)[C@H]6O)C[C@@H](O)[C@]5(C)C4CC[C@]3(C)[C@H]1[C@@H]2C (stereo partly drawn)
inactive: Potency [6] | activity change, negative = inhibition [2] -10.8% [at 11.6 µM] | activity change, negative = thiol reactive [4] 124% [at 11.5 µM] | activity, negative = inhibition [3] -1.92% [at 11.6 µM]

C=C1CC23CC1CCC2C12OC(=O)C(C)(C(O)CC1O)C2C3C(=O)O (stereo not drawn)
inactive: Potency [1] | Potency [2] | Potency [5]

CCc1nnc(NS(=O)(=O)c2ccc(NC(=S)NC(=O)/C=C/c3ccc(F)cc3)cc2)s1
inactive: Potency [6] | Potency [2] | Potency [4] | Potency [3]

C[C@@H]1CC[C@]2(C(=O)O[C@@H]3O[C@H](CO[C@@H]4O[C@H](CO)[C@@H](O[C@@H]5O[C@@H](C)[C@H](O)[C@@H](O)[C@H]5O)[C@H](O)[C@H]4O)[C@@H](O)[C@H](O)[C@H]3O)CC[C@]3(C)C(=CCC4[C@@]5(C)C[C@@H](O)[C@H](O)[C@@](C)(CO)C5CC[C@]43C)C2[C@H]1C (stereo partly drawn)
inactive: Potency [6] | activity change, negative = inhibition [2] 3.24% [at 11.6 µM] | activity change, negative = thiol reactive [4] 329% [at 11.5 µM] | activity, negative = inhibition [3] 0% [at 11.6 µM] | redox activity (% of DA3003) [5] 3.39% [at 11.5 µM]

C=CC(C)(CC/C=C(\C)C(=O)OC[C@H]1O[C@@H](OC(C)(C=C)CC/C=C(\C)C(=O)O[C@H]2[C@H](O)[C@@H](O)[C@H](OC(C)(C=C)CC/C=C(\C)C(=O)O)O[C@@H]2CO)[C@H](O)[C@@H](O)[C@@H]1O)O[C@@H]1O[C@H](CO)[C@@H](O)[C@H](O)[C@H]1O (stereo partly drawn)
inactive: Potency [6] | outcome [2] inactive [at 11.6 µM] | activity change, negative = thiol reactive [4] 79.7% [at 11.5 µM] | activity, negative = inhibition [3] 3.18% [at 11.6 µM] | redox activity (% of DA3003) [5] 0.215% [at 11.5 µM]

C=C(COC(=O)CC(C)C)C1Cc2cc(C(C)=O)ccc2O1 (stereo not drawn)
inactive: Potency [6] | Potency [2] | Potency [4] | Potency [3]

CC1(C)CC=C(c2cnc3ccccc3c2)c2cc(C(=O)Nc3ccc(C(=O)O)cc3)ccc21
inactive: Potency [6] | Potency [2] | Potency [4] | Potency [3] | Potency [5]

C=C1C(=O)OC2CC(COC(=O)C(C)C)=C(C(C)CCCOC(C)=O)[C@@H](OC(C)=O)C12 (stereo partly drawn)
inactive: Potency [6] | Potency [2] | Potency [4] | Potency [3] | Potency [5]

CC(C)C1NC(=O)CNC(=O)C2CCCN2C(=O)C(Cc2c[nH]c3ccccc23)NC(=O)CNC(=O)C(C(O)c2ccc(O)cc2)NC(=O)CNC1=O (stereo not drawn) (cyclo(G[ξTyr(βOH)]GWPGV); configuration not given here)
inactive: Potency [6] | Potency [2] | Potency [4] | Potency [3] | Potency [5]

CC1(C)CC[C@]2(C(=O)O)CC[C@]3(C)C(=CCC4[C@@]5(C)CC[C@H](O)C(C)(C)C5CC[C@]43C)C2C1 (stereo partly drawn)
inactive: Potency [6] | Potency [2] | Potency [4] | Potency [3] | Potency [5]

Cc1ccc2[nH]c(=O)c(C3=NN(C(=O)CCC(=O)O)C(c4ccc(Br)cc4)C3)c(-c3ccccc3)c2c1 (stereo not drawn)
inactive: Potency [6] | Potency [2] | Potency [4] | Potency [3] | Potency [5]

Cc1sc(C)c(C(=O)NC2(c3ccc(C(=O)O)cc3)CC2)c1Cc1ccc(C(F)(F)F)cc1
active: Potency [3] 4.78 µM
inactive: Potency [6] | Potency [2] | Potency [4] | Potency [5]

CCOC(=O)C(CCc1ccccc1)NC1CCCN2CCCC(C(=O)O)N2C1=O (stereo not drawn)
inactive: Potency [6] | Potency [2] | Potency [4] | Potency [3]

CC(=O)OC1C(O)/C(C)=C\C2C(OC(=O)c3ccccc3)C(C)CC2(OC(C)=O)C(OC(C)=O)C(C)/C=C/C(C)(C)C1OC(C)=O (stereo not drawn)
inactive: Potency [6] | Potency [2] | Potency [4] | Potency [3] | Potency [5]

CCCCS(=O)(=O)NC(Cc1ccc(OCCCCC2CCNCC2)cc1)C(=O)O (stereo not drawn)
inactive: Potency [6] | Potency [2] | Potency [4] | Potency [3] | Potency [5]
